Compound activity (PubChem)
Compounds with a hit are over-represented: about 8.3% of the library has one in this group of screens.
MCF10A rerep: inducers of DNA re-replication in MCF 10A breast cells | MCF 10A DNA re-replication, Hoechst nuclear intensity, 48 h | Potency, µM (series often up to 46.1 µM), inactives show at the highest dose activity, positive = re-replication, hits mostly activators | actives 2.9% (n = 350,000) | AID 624296; also: potency is read from the fitted curve at half-maximal effect; % of control where 0% means no effect; nearly all actives have a fitted effect of over 50% in size
RORg inh: inhibitors of mouse ROR gamma transcriptional activity; Drosophila S2 Gal4-RORgamma UAS-luciferase reporter, 20 h; Potency, µM (series often up to 53.6 µM), for inactives: at the highest dose activity change, negative = inhibition, most hits filed as inhibitors; actives 5.4% (n = 310,000); P51450; AID 2551; also: potency is read from the fitted curve at half-maximal effect; % is scaled to controls: 0 for no effect and ±100 for the full control effect; nearly all actives have a fitted effect of over 60% in size
Target sequence (P51450 whole entry, looked up, the tested form may be a part): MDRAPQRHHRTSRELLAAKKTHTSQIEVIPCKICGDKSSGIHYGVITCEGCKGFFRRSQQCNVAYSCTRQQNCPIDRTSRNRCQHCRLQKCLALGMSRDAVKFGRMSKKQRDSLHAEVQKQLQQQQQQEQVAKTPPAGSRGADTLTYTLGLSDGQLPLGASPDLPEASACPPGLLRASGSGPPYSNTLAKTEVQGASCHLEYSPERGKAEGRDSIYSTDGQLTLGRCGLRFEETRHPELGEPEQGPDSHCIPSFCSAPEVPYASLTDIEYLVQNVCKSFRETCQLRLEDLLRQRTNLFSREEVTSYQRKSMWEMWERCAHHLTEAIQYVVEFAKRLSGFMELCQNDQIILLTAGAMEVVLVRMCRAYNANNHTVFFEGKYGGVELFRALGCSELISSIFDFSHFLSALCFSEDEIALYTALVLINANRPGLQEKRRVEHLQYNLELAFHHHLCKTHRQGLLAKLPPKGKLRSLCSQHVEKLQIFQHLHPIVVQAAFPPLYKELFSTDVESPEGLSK
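Luciferase reporter read in Schneider cells carrying Gal4-RORγ (mouse) and UAS-Photinus luciferase; cells given compound 1 h before 700 uM copper sulfate induction, then incubated 20 h at ambient temperature.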
Giardia killer: Giardia lamblia killing. Giardia lamblia trophozoite viability. activity change, % at 7.66 µM, hits read low. actives 0.15% (n = 340,000). AID 540267; in the data active = activity change below about -80%; inconclusive = between about -30% and that limit;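 also: parasites exposed to compound for two days anaerobically before the ATP read; % is scaled to controls: 0 for no effect and ±100 for the full control effect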
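Trophozoites 100 cells/well + cpd; 48 hrs, 37 deg C, anaerobic. ATPLite 1-Step added, 15-30 min RT, luminescence read (ATP-based viability).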
Chronic BCR inh: inhibitors of chronic active B-cell receptor signaling; Potency, µM (doses to about 46.1 µM), without a hit: at the top dose activity change, negative = inhibition, actives largely listed as inhibitors; ABC-DLBCL IkBa-CBG/CBR reporter, luminescence ratio, 4 h; actives 0.05% (n = 340,000); active = well fitted inhibition curve with a large enough effect in the signal ratio, with a control signal flat, not every such curve was filed as active; inconclusive = small, poorly fitted or top-dose-only effect, or effect the other way, or a change in a side signal; the % refers to the signal ratio;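 also: potency is read from the fitted curve at half-maximal effect; plate controls were basal doxycycline-induced cells for no effect and cells given 10 µM MG132 for full effect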
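Concentration-response series (up to 46 uM) were applied to TMD8 dual-reporter cells for 4 h at 37C with doxycycline. Green/red ratio, after filter-overlap correction, defined %Activity; red signal alone was normalised to basal cells and zero luminescence.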
VP16 counter: inhibits Gal4-VP16 luciferase reporter, ROR gamma counter-screen; Drosophila S2 Gal4-VP16 UAS-luciferase, luminescence, 20 h; Potency, µM (doses to about 53.6 µM), inactives show top-dose activity, negative = inhibition, most hits filed as inhibitors; actives 3.5% (n = 310,000); AID 2546;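 also: Gal4-VP16 expression switched on by copper sulfate through the metallothionein promoter; potency is read from the fitted curve at half-maximal effect; % is scaled to controls: 0 for no effect and ±100 for the full control effect; nearly all actives have a fitted effect of over 50% in size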
SW480 rerep: induces DNA re-replication in SW480 colon adenocarcinoma cells. actives 1.8% (n = 340,000). SW480 DNA re-replication, Hoechst DNA content imaging, 48 h. Potency, µM (top dose mostly 46.1 µM), without a hit: top-dose re-replication activation, usual class: activators; also: potency is read from the fitted curve at half-maximal effect; % of control where 0% means no effect; nearly all actives have a fitted effect of over 55% in size
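Image-based DNA-content assay: after two days of treatment, nuclei were labelled with the DNA dye Hoechst and imaged, and hits were compounds raising the count of nuclei showing high fluorescence intensity.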
* hit, by the source's call; ? = inconclusive; . = no result shown; [ ] = dose if it differs, or a comment. Unless noted, calls follow the shape of the dose curve; as a rule, active = well fitted curve in the direction sought with a large enough effect; inconclusive = small, poorly fitted or top-dose-only effect, or another doubt; inactive = no such curve, though single readings can be large; an effect the other way counts as inactive or inconclusive.

SMILES | MCF10A rerep | RORg inh | Giardia killer | Chronic BCR inh | VP16 counter | SW480 rerep
N#C/C(=C\c1c(F)cccc1Cl)c1nn(-c2ccccc2)c(-n2cccc2)c1C#N | ? | 18.2% | -12.1 | ? | 1.0% | -45.7%
O=C(CN(C(=O)CNC(=O)c1cccs1)c1ccccc1F)NC1CCCC1 | 11.4% | -8.9% | 6.5 | -12.9% | 1.2% | -2.0%
COc1ccccc1/C=C/C=N/n1c(-c2ccc(Cl)cc2)n[nH]c1=S | ? | -27.7% | -6.2 | ? | -9.6% | -13.7%
COc1ccc(C)cc1C(=O)CCC(=O)NCCc1ccc(S(N)(=O)=O)cc1 | 0.6% | 9.1% | -22.4 | -0.9% | -12.9% | 2.4%
COC(=O)c1cccc(NC(=S)NCc2ccc(F)cc2)c1 | 15.2% | 10µM* | -5.5 | 6.0% | ? | -1.6%
C/C(=N\NC(=O)c1ccc(C)cc1)c1c(C)[nH]n(-c2ccccc2)c1=O | 6.7% | 1.26µM* | 0.7 | ? | 1.58µM* | ?
COc1ccc(/C=N/n2c(-c3ccccc3)n[nH]c2=S)cc1 | -5.0% | 5.62µM* | 2.8 | -3.6% | 4.47µM* | 0.6%
COc1ccc(C(=O)/C=C/Nc2ccc(S(=O)(=O)Nc3cccc(C(C)=O)c3)cc2)cc1 | 11.4% | -37.2% | -7.5 | ? | 5.62µM* | -3.0%
O=C(O)C1C2CCC(O2)C1C(=O)Nc1ccc(Br)cc1F (centres undefined) | 9.7% | . | -9.4 | . | . | -2.7%
Cc1nnc(NC(=O)c2sc3nc(-c4cccs4)cc(C(F)(F)F)c3c2N)s1 | ? | 3.98µM* | -10.3 | ? | ? | 3.7%
Cc1ccc(S(=O)(=O)c2nc(S(C)(=O)=O)sc2NCC2CCCO2)cc1 (centres undefined) | 12.2% | 3.1% | 8.0 | 0.2% | -3.7% | 5.4%
CC(OC(=O)C1CCC1)C(=O)Nc1cc(Cl)cc(Cl)c1 (centres undefined) | -0.1% | . | -7.4 | 7.0% | . | -8.9%
Cc1nc2c(c3c1[nH]c1ccccc13)C(=O)CC(C)(C)C2 | 23.1µM* | 4.0% | 12.1 | ? | -3.8% | ?
NCC12CC3CC(C1)CC(c1ccc(Cl)cc1)(C3)C2 | ? | ? | -5.4 | -8.0% | ? | 5.6%
CCOc1ccc2nc(N/C(N)=N/C(=S)Nc3ccc(OC)cc3)nc(C)c2c1 | ? | 1.58µM* | -9.1 | -3.7% | ? | 9.7%
O=C(Nc1ccc2c(c1)CCC2)c1cnn2c1NC(=C1CC1)C=C2C(F)F | . | . | 9.4 | . | . | .
O=C(Oc1coc(CSc2ncccn2)cc1=O)c1cccs1 | 0.4% | -20.2% | 7.9 | -14.7% | 18.6% | -4.8%
O=c1onc(-c2ccccc2)n1-c1cc(Cl)cc(Cl)c1 | 6.9% | . | 12.9 | . | . | -3.5%
O=C(O)C(Cc1cc(I)c(O)c(I)c1)c1ccccc1 (centres undefined) | ? | -1.6% | . | . | -10.7% | 7.9%
COc1ccc(Cn2cnc3c(N)c(C)c(C)cc32)cc1 | 2.2% | -26.7% | 11.8 | -2.3% | -14.7% | -3.1%
CCOC(=O)Nc1ccc2c(c1)N(C(=O)CCN(CC)CC)c1ccccc1S2=O (centres undefined) | ? | ? | -5.9 | ? | 12.6µM* | 5.7%
Cc1cccc(NC(=S)NCc2ccccc2)c1C | 5.9% | 3.98µM* | -23.5 | 1.9% | 5.62µM* | -0.1%
COc1ccc(OC)c2sc(NC(=O)CCS(=O)(=O)c3ccccc3)nc12 | 20.6µM* | . | 26.1 | . | . | 3.7%
FC(F)(F)c1cccc(NC(=S)NCc2ccccn2)c1 | 1.4% | 3.55µM* | 9.5 | 0.0% | 7.08µM* | -14.1%
COc1ccccc1C1/C(=C(/O)c2ccccc2)C(=O)C(=O)N1CC(C)O (centres undefined) | 13.6% | -17.7% | 6.0 | 0.8% | 1.4% | -2.6%[9.22 µM]
SMILES | MCF10A rerep | RORg inh | Giardia killer | Chronic BCR inh | VP16 counter | SW480 rerep
O=C(c1ccc(F)cc1)[C@@H]1[C@@H](C(=O)c2ccccc2)[C@@]2(C(=O)Nc3ccccc32)[C@H]2c3ccccc3C=CN12 | . | -15.4% | . | ? | 24.4% | .
CCOC(=O)NC(=O)CSc1nnnn1-c1ccc(C)cc1 | 0.0% | -17.8% | 9.3 | ? | -1.8% | -9.3%
Cc1cc(NC(=O)c2ccc3c(c2)OCO3)no1 | 11.8% | ? | -15.5 | -6.0% | ? | -3.9%
Cc1ccc(Nc2nnc(SCC(=O)NC(Cc3c[nH]c4ccccc34)C(=O)O)s2)cc1 (centres undefined) | 11.9% | 2.2% | 9.8 | ? | 0.2% | -15.3%
CC(C)(C)C1CCC(=NNc2nc3ccccc3[nH]2)CC1 (centres undefined) | 14.1% | 17.8µM* | 3.6 | ? | 7.0% | 16.4µM*
CCN1CCCC1CNC(=O)C(=O)NC (centres undefined) | 22.0% | 14.5% | 10.9 | 7.6% | 5.9%[10 µM] | -9.4%
O=C(/C=C/c1ccccc1)NC(NC(=S)Nc1cccc(O)c1)C(Cl)(Cl)Cl (centres undefined) | ? | 8.3% | -19.2 | 19.5% | ? | -15.3%
Cc1ccccc1C1c2[nH]c3ccccc3c2C[C@H]2C(=O)N(c3ccccc3C(=O)NCCCN3CCOCC3)C(=O)N12 (some centres undefined) | 11.6µM* | -7.0% | 6.1 | -26.9% | -3.2% | ?
CCCCCCn1c(COc2ccccc2F)nnc1SCC(=O)N1c2ccccc2NC(=O)C1(C)C | 20.6µM* | ? | -0.8 | -0.6% | ? | ?
COC(=O)c1c(NC(=O)c2nc3ccccc3s2)sc2c1CCN(C(C)=O)C2 | ? | 36.5% | -4.4 | ? | -1.9% | -0.8%
O=C(O)c1ccc(N/N=C/C2=Cc3ccccc3OC2)cc1 | 14.6µM* | -12.8% | 2.7 | ? | ? | ?
O=C1NN(c2ccc(F)c(Cl)c2)C(=O)/C1=C\c1cccc(OC(=O)c2cccs2)c1 | 14.6µM* | 33.0% | 10.7 | 10.4% | 13.3% | 0.4%
COc1cccc(NC(=O)/C=C/c2ccccc2[N+](=O)[O-])c1 | -3.5% | 27.4%[10 µM] | -6.1 | ? | 6.3% | -7.4%
CCOC(=O)c1c(NC(=O)CNCCOC)sc2c1CCCC2 | ? | 1.26µM* | 23.5 | ? | 1.58µM* | -15.2%
O=C(N/N=C1\CCc2ccccc21)c1ccncc1 | 2.8% | -23.5% | 26.5 | -2.5% | -7.2% | ?
Fc1cccc(F)c1/C=N/NC(=S)Nc1cccnc1 | -1.0% | 1.26µM* | 15.1 | ? | 3.55µM* | -0.2%
Cc1ccc(NC(=O)CCCN2C(=S)NC(C)(C)CC2C)cc1 (centres undefined) | -1.7% | 12.6µM* | -27.3 | -3.2% | ? | -6.7%
CC(=O)Nc1ccc(S(=O)(=O)Nc2cccc(-c3csc(C)n3)c2)cc1 | -1.3% | ? | 5.8 | -20.4% | -27.6% | 17.7%
O=C(NNC(=S)NC(=O)c1sc2ccccc2c1Cl)c1ccc(Cl)cc1 | ? | 5.01µM* | -4.6 | -14.0% | 12.6µM* | 3.3%
Fc1ccc(/C=N/NC(=S)Nc2cccnc2)cc1 | 11.1% | 4.47µM* | 0.4 | ? | 0.355µM* | ?
Cc1cc([N+](=O)[O-])ccc1NC(=O)/C=C/c1cccs1 | -62.3% | ? | 20.6 | ? | ? | -94.2%
Cc1ccc(NC(=O)/C=C/c2ccc([N+](=O)[O-])s2)c(C)c1 | 1.64µM* | 18.8% | -16.5 | ? | -12.6% | 4.61µM*
